Calls of active or inactive are those of the source.
How the values were obtained:
[1] = small molecules captured by biotinylated probe aFSTL3 – biochemical, small-molecule microarray, fluorescence 635/667, stem cell growth factor project, primary screen (AID 1064); conditions: higher = more signal;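 further: measures binding of the biotinylated anti-FSTL3 antibody to printed compounds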
[2] = binders from COS7 lysate, DM2A8 probe, primary screen, torsin A project, cell lysate, small-molecule microarray, fluorescence 635/667 (AID 1065); conditions: higher = more signal, COS7 lysate expressing mutant human TOR1A
[3] = small molecules captured by biotinylated probe aFGF2 – biochemical, small-molecule microarray, fluorescence 635/667, stem cell growth factor project, primary screen (AID 1067); conditions: higher = more signal;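 further: measures binding of biotinylated aFGF2 protein to printed compounds on slides; z-score merges feature fluorescence and signal-to-noise across triplicate slides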
[4] = small molecules captured by biotinylated probe aFGF10 – biochemical, small-molecule microarray, fluorescence 635/667, stem cell growth factor project, primary screen (AID 1071); conditions: higher = more signal;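 further: score merges 667 nm spot intensity and signal to noise from triplicate slides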
[5] = biological target: Neurogenic locus notch homolog protein 2 (Homo sapiens) (UniProt Q04721); assay: small molecules binding Notch2 protein – biochemical, small-molecule microarray, 635 nm fluorescence, stem cell growth factors, primary screen (AID 1073); conditions: higher = more signal
[6] = biological target: Pro-neuregulin-1, membrane-bound isoform (Homo sapiens) (UniProt Q02297); assay: small molecules binding neuregulin-1 protein – biochemical, small-molecule microarray, fluorescence 635/667, psychiatric disease protein project, primary screen (AID 1075); conditions: NRG1 binding, 635 nm fluorescence, higher = more signal;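 further: score combines 667 nm spot fluorescence with signal to noise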
[7] = test system: Neuregulin-1 EGF-like domain; assay: small molecules binding NRG1 EGF domain – biochemical, small-molecule microarray, 635 nm fluorescence, primary screen (AID 1081); conditions: higher = more signal;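 further: binding of the protein to compounds printed on small-molecule microarray slides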
[8] = FRG1 expression reporter modulators in myotubes – cell-based, C2C12 myotubes, firefly/Renilla luciferase, luminescence, FRG1 inhibition for FSHD, primary screen (AID 1084); conditions: FRG1 promoter luciferase, higher = more signal, called active from +8 up or from −8 down
[9] = small molecules captured by biotinylated probe aFST – biochemical, small-molecule microarray, fluorescence 635/667, stem cell growth factor project, primary screen (AID 1086); conditions: higher = more signal;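 further: score merges 667 nm fluorescence with signal-to-noise of each printed compound spot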
[10] = binders of probe aHhip on microarray, primary screen, stem cell growth factor project, biochemical, small-molecule microarray, fluorescence 635/667 (AID 1087); conditions: higher = more signal;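 further: score merges spot fluorescence at 667nm with spot signal to noise ratio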
[11] = test system: PRMT1 (protein arginine N-methyltransferase 1); assay: small molecules binding arginine methyltransferase PRMT1 – biochemical, small-molecule microarray, 635 nm fluorescence, primary screen (AID 1088); conditions: higher = more signal;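 further: binding of Prmt1 protein to compounds spotted on small-molecule microarray slides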
[12] = growth effects on S. cerevisiae YJM789 – YJM789 clinical isolate, OD600, 24 h, basal, primary screen (AID 1089); conditions: higher = more signal, called active from +8 up or from −8 down;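 further: growth of clinical yeast isolate S. cerevisiae YJM 789 seeded 1000 cells per well; test concentration not given here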
[13] = S. pombe growth modifiers, basal conditions – strain 972, OD600, 24 h, no modulator, primary screen (AID 1090);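 further: basal condition with compound alone and no growth modifier present; test concentration not given here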; conditions: S. pombe 972 growth, higher = more signal, called active from +8 up or from −8 down
[14] = budding yeast growth modifiers under rapamycin – strain BY4716, OD600, 96 h, primary screen (AID 1091); further: test concentration not given here; conditions: S. cerevisiae BY4716 + rapamycin, higher = more signal, called active from +8 up or from −8 down
[15] = biological target: Torsin-1A-interacting protein 2 (Homo sapiens) (UniProt Q8NFQ8); assay: small molecules binding lysate-expressed LULL1 – cell lysate, human LULL1 lysate, 635/667 nm fluorescence, primary screen (AID 1092); conditions: small-molecule microarray, hLULL1 lysate binding, 635 nm fluorescence; higher = more signal;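 further: probe is lysate of COS7 cells overexpressing human LULL1; score merges per-feature 667 nm fluorescence with signal-to-noise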
[16] = optical density change of DRC41 E. coli – strain DRC41, OD650, 24 h, E. coli filamentation project, primary screen (AID 1093);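 further: MC1000 strain lacking acrAB efflux and sulA so SOS filamentation is blocked; test concentration not given here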; conditions: E. coli DRC41 growth, higher = more signal, called active from +8 up or from −8 down
[17] = probe aLefty2 binding to arrayed compounds – biochemical, biotinylated probe, 635/667 nm fluorescence, primary screen (AID 1094); conditions: small-molecule microarray, higher = more signal;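 further: score merges spot fluorescence near 667 nm with spot signal-to-noise ratio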
[18] = test system: Noggin (protein binding on small-molecule microarray); assay: small molecules binding Noggin protein – biochemical, 635/667 nm fluorescence, primary screen (AID 1095); conditions: 635 nm fluorescence, higher = more signal;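 further: score merges 667 nm feature fluorescence with signal to noise over triplicate slides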
[19] = biological target: Neurogenic locus notch homolog protein 3 (Homo sapiens) (UniProt Q9UM47); assay: small molecules binding NOTCH3 protein – biochemical, 635/667 nm fluorescence, primary screen (AID 1096); conditions: small-molecule microarray, 635 nm fluorescence, higher = more signal
[20] = probe aEGFR binding to arrayed compounds – biochemical, biotinylated probe, 635/667 nm fluorescence, primary screen (AID 1097); conditions: small-molecule microarray, higher = more signal;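 further: probe is a biotinylated anti-EGFR antibody binding compounds printed on slides; score combines fluorescence near 667 nm and signal to noise of each spot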

Chain of Neurogenic locus notch homolog protein 3 (Homo sapiens) (Q9UM47 whole entry, looked up): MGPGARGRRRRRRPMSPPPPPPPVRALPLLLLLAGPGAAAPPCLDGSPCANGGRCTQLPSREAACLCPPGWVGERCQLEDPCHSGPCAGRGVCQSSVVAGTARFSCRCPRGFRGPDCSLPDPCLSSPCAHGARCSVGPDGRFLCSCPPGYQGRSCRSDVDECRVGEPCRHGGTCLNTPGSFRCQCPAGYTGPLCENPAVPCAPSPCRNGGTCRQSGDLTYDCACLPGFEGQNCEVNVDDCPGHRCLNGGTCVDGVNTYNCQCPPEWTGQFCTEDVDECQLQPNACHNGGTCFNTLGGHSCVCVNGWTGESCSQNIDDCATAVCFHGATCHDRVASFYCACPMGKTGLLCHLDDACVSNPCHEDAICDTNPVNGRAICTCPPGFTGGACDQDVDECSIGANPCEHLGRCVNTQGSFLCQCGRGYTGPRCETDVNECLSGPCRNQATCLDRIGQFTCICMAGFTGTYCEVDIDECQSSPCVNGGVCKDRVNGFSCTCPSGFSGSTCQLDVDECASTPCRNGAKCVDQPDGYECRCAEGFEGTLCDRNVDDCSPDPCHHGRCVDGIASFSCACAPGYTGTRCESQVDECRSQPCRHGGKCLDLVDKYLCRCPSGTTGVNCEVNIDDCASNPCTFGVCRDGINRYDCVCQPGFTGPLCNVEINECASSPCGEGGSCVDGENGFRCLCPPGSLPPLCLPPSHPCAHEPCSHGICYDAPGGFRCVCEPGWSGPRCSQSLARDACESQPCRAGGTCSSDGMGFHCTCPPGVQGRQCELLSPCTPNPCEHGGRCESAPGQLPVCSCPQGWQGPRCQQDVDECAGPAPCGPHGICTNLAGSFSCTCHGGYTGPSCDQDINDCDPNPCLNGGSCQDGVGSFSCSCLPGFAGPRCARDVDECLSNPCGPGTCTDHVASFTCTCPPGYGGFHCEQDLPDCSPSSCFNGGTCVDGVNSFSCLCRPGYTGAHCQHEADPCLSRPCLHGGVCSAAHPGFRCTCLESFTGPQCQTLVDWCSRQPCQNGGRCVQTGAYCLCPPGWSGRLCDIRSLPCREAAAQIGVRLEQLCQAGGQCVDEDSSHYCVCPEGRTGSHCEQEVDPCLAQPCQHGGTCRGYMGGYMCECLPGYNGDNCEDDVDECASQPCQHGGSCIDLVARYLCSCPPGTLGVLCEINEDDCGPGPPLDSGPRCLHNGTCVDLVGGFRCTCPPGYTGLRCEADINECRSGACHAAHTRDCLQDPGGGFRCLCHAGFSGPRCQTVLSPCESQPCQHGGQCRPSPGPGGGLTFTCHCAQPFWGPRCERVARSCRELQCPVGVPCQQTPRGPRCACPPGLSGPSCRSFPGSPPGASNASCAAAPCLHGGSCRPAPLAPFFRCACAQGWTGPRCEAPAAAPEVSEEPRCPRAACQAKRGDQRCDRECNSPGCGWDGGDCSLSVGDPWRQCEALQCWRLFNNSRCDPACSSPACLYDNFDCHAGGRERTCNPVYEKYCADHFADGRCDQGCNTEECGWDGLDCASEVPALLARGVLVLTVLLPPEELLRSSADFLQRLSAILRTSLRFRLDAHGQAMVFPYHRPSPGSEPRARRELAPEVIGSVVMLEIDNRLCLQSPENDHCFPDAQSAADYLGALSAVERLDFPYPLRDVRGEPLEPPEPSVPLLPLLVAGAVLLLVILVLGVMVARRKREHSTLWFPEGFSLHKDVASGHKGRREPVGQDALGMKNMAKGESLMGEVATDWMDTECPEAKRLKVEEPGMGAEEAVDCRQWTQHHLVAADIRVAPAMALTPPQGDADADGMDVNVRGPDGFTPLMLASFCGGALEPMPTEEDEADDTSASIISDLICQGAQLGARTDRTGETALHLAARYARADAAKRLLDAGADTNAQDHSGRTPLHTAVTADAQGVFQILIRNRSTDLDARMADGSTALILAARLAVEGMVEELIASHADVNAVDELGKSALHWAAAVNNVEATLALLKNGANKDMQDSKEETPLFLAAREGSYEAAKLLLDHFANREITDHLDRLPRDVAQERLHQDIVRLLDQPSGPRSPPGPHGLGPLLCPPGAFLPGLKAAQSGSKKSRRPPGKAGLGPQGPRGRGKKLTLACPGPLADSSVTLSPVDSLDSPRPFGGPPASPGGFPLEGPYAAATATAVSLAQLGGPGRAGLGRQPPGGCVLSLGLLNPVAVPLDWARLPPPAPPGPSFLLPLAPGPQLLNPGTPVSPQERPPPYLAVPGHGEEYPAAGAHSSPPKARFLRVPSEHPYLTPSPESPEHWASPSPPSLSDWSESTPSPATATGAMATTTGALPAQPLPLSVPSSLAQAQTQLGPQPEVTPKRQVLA
Chain of Torsin-1A-interacting protein 2 (Homo sapiens) (Q8NFQ8 whole entry, looked up): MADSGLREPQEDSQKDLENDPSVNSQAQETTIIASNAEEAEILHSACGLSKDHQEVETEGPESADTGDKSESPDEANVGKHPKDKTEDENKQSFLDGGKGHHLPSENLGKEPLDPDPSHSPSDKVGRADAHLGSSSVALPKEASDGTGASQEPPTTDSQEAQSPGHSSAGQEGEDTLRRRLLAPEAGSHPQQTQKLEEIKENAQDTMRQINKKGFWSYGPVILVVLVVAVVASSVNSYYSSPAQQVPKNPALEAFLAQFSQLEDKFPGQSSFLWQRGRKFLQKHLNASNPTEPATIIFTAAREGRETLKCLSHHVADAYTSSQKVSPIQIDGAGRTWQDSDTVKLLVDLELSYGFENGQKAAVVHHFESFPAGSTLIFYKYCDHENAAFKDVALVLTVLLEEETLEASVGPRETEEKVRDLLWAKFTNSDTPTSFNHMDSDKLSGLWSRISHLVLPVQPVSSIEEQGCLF
Chain of Pro-neuregulin-1, membrane-bound isoform (Homo sapiens) (Q02297 whole entry, looked up, the tested form may be a part, canonical isoform): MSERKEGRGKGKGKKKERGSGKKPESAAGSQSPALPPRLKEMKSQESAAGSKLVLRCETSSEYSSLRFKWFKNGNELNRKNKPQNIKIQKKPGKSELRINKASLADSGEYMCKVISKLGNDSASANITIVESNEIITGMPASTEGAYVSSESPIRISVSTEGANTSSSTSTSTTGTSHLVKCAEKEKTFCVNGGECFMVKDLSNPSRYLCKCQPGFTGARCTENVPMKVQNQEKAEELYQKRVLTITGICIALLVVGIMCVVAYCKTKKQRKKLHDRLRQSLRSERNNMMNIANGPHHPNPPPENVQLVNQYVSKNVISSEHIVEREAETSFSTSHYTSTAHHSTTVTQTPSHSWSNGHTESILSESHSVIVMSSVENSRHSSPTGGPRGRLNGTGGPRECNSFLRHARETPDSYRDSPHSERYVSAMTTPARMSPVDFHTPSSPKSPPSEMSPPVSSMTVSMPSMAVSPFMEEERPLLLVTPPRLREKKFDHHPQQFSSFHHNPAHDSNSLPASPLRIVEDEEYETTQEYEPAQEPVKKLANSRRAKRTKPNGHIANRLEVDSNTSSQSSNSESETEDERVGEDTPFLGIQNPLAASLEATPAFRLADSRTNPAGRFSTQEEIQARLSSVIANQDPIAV

Structure (SMILES)	composite z-score [1]	composite z-score [2]	composite z-score [3]	composite z-score [4]	composite z-score [5]	composite z-score [6]	composite z-score [7]	z-score [8]	composite z-score [9]	composite z-score [10]	composite z-score [11]	z-score [12]	z-score [13]	z-score [14]	composite z-score [15]	z-score [16]	composite z-score [17]	composite z-score [18]	composite z-score [19]	composite z-score [20]
COc1cc2c(cc1OC)CN(C(=O)[C@H]1[C@@H]3C(=O)O[C@@H](c4ccccc4)[C@@H](c4ccccc4)N3[C@@H](c3ccc(O)cc3)[C@]13C(=O)Nc1ccc(C#CCNC(N)=O)cc13)CC2	-0.297	0.0737	-0.0473	0.689	-0.0344	0.404	0.37	0.297 (inactive)	0.135	0.0854	1.01	0.485 (inactive)	-0.363 (inactive)	0.518 (inactive)	0.458	0.395 (inactive)	0.0386	0.622	0.46	-0.02
COCCOC(=O)N1C(=O)[C@@]2(c3cc(C#CCCO)ccc31)[C@H](C(=O)N1CCc3cc(OC)c(OC)cc3C1)[C@H]1C(=O)O[C@H](c3ccccc3)[C@H](c3ccccc3)N1[C@@H]2c1ccc(O)cc1	-0.239	0.761	0.0106	0.393	1.15	1.46	1.32	0.897 (inactive)	0.239	-0.0645	1.54	1.42 (inactive)	0.0725 (inactive)	1.8 (inactive)	2.55	0.199 (inactive)	0.0262	1.07	1.08	-0.0191
C=CCNC(=O)[C@@H]1[C@H]2C(=O)O[C@H](c3ccccc3)[C@H](c3ccccc3)N2[C@H](c2ccccc2OCCO)[C@@]12C(=O)N(C(=O)OCCOC)c1ccc(C#CCNC(N)=O)cc12	-0.14	0.428	-0.0864	0.354	0.524	1.27	0.958	-0.623 (inactive)	-0.0306	0.251	1.46	1.11 (inactive)	0.731 (inactive)	2.72 (inactive)	2.85	-0.395 (inactive)	0.0395	0.61	1.12	0.0149
CN(C)CCCCCCNC(=O)[C@@H]1C[C@@H]2C(=O)N[C@@H](CCCCN)C(=O)N2[C@@H]1c1cccc(OCCO)c1	3.04	2.4	0.862	1.13	1.05	2.75	1.52	0.718 (inactive)	3.58	1.72	1.55	-5.46 (inactive)	-5.83 (inactive)	-1.3 (inactive)	4.63	0.0508 (inactive)	1.65	1.8	1.02	1.02
COCCOC(=O)N1C(=O)[C@@]2(c3cc(C#CCNC(N)=O)ccc31)[C@H](C(=O)NC[C@H](O)c1ccccc1)[C@H]1C(=O)O[C@H](c3ccccc3)[C@H](c3ccccc3)N1[C@@H]2c1ccccc1OCCO	-0.12	0.294	-0.0899	0.745	1.11	0.891	1.09	-0.864 (inactive)	-0.177	-0.113	1.55	1.56 (inactive)	1.11 (inactive)	3.45 (inactive)	2.6	-0.124 (inactive)	-0.0644	1.72	0.98	-0.118
C=C(CCCC)/C(=C/C[C@@H](OC(C)=O)c1ccccc1OCCO)c1cnc2ccccc2c1	0.0298	1.08	-0.0633	-0.036	0.13	0.967	0.95	-0.983 (inactive)	0.0983	0.176	1.3	0.182 (inactive)	-0.727 (inactive)	0.0058 (inactive)	1.1	0.468 (inactive)	-0.0208	0.61	0.513	-0.0675
C=CCN1C(=O)[C@]2(O[C@H](CCO)[C@@H]([Si](C)(C)c3ccc(OC)cc3)[C@@H]2C)c2cc(N3C(=O)c4cccc5cccc3c45)ccc21	-0.0848	0.326	-0.1	0.607	0.322	0.828	1.2	-2.66 (inactive)	-0.17	-0.236	1.46	3.36 (inactive)	2.8 (inactive)	36.8 (active)	2.01	0.577 (inactive)	-0.172	1.69	1.07	-0.137
COc1ccc(C(O)C2C=CC3C(=O)N(C)C(=O)C3N2N2CCCCC2)c2ccccc12 (stereo not given)	-0.226	0.0595	0.192	0.988	1.65	1.27	1.07	-0.292 (inactive)	0.858	0.176	1.42	-0.079 (inactive)	1.16 (inactive)	0.631 (inactive)	3.01	-1.22 (inactive)	0.168	0.303	1.11	0.095
O=C1O[C@H](c2ccccc2)[C@H](c2ccccc2)N2[C@H]1[C@@H](C(=O)O)[C@]1(C(=O)Nc3ccc(C#CCCO)cc31)[C@H]2c1ccc(O)cc1	1.32	0.502	0.0248	-0.0925	-0.665	0.957	0.708	0.482 (inactive)	0.481	0.437	-0.685	0.396 (inactive)	-0.228 (inactive)	0.385 (inactive)	0.782	1.57 (inactive)	0.541	-0.228	-0.557	0.186
Cc1ccc(C(C)CC(O)C2C=CC3C(=O)N(C)C(=O)C3N2NC(=O)OC(C)(C)C)o1 (stereo not given)	-0.112	0.6	0.239	0.687	0.868	1.67	0.883	0.385 (inactive)	0.889	-0.27	1.42	0.309 (inactive)	-0.63 (inactive)	0.101 (inactive)	3	-0.615 (inactive)	0.0682	0.68	1.06	0.0681
CO[C@H]1O[C@H](CO)[C@@H](OC(=O)Nc2ccc(Br)cc2)[C@H](OC(=O)c2cc3ccccc3[nH]2)[C@H]1OC(=O)c1cc2ccccc2[nH]1	-0.31	1.05	-0.11	0.724	0.606	0.844	1.07	-0.483 (inactive)	0.237	-0.0253	1.39	-1.96 (inactive)	-1.59 (inactive)	-0.654 (inactive)	2.48	2.05 (inactive)	0.0166	0.514	0.944	0.0686
COc1ccc(C(O)C2C=CC3C(=O)NC(=O)C3N2Nc2ccccn2)cc1 (stereo not given)	-0.0118	-0.765	0.0143	0.585	0.891	0.843	0.844	1 (inactive)	0.357	-0.159	0.425	0.181 (inactive)	0.312 (inactive)	0.359 (inactive)	0.665	-0.434 (inactive)	0.251	0.195	0.49	0.164
CC(C)(C)OC(=O)CC[C@]1(C(=O)O)N=C(c2ccc(OCCCO)cc2)O[C@H]1c1ccccc1N=[N+]=[N-]	1.1	0.236	0.441	0.448	0.984	1.35	1.14	5.5 (inactive)	2.04	1.24	0.938	0.0071 (inactive)	0.179 (inactive)	-0.668 (inactive)	3	-0.0096 (inactive)	1.1	0.189	0.41	0.285
COCCOC(=O)N1C(=O)[C@@]2(c3cc(C#CC4(O)CCCCCC4)ccc31)[C@H](c1ccc(O)cc1)N1[C@H](c3ccccc3)[C@H](c3ccccc3)OC(=O)[C@H]1[C@@H]2C(=O)Nc1nc2ccccc2s1	1.87	0.186	-0.045	0.769	1.15	1.15	1.02	1.41 (inactive)	2.31	0.468	1.35	0.861 (inactive)	-0.0153 (inactive)	0.383 (inactive)	3.08	-0.369 (inactive)	1.04	1.59	1.1	0.292
COC(=O)[C@@]1(Cc2ccc(F)cc2)[C@H]2c3cc(C(=O)N4CCCC4)n(Cc4cc(C)n(C)n4)c3C[C@H]2CN1C(=O)c1ccccc1	1.08	0.276	0.188	0.741	1.63	2.3	1.19	0.23 (inactive)	0.939	0.28	0.364	-0.408 (inactive)	-0.292 (inactive)	1.2 (inactive)	3.75	0.234 (inactive)	0.555	-0.678	0.769	0.209
COC(=O)C=C(CC(O)c1cccc(Cl)c1)OC (stereo not given)	1.55	0.172	0.54	0.0631	-0.0372	1.76	1.21	-4.2 (inactive)	1.65	-0.0879	0.0922	-4.19 (inactive)	-10.8 (active)	-1.02 (inactive)	2.4	0.0753 (inactive)	1.06	-0.309	-0.547	0.115
Cc1ccc(S[C@]2(C(=O)NCC(F)(F)F)CC(=O)N(C(C)C)[C@@H]2c2ccc(CO)cc2I)cc1	0.163	-0.98	-0.04	0.0063	-0.806	1.08	-0.395	-0.0636 (inactive)	-0.349	-0.374	-0.466	-0.0408 (inactive)	-0.704 (inactive)	2.23 (inactive)	1.15	0.0493 (inactive)	-0.0873	-1.13	-1.01	-0.2
O=C(NCc1ccccc1)[C@@H]1c2ccccc2C(=O)N(CC23CC4CC(CC(C4)C2)C3)[C@H]1c1ccc(CO)cc1	-0.906	0.0469	-0.0494	0.484	1.01	1.45	1.2	-3.34 (inactive)	0.193	-0.0994	1.55	-0.52 (inactive)	-0.0538 (inactive)	0.988 (inactive)	2.9	-0.668 (inactive)	-0.225	1.72	1.05	-0.137
COC(=O)[C@@]1(Cc2ccc(F)cc2)[C@@H]2[C@@H](CC(=O)[C@H]2CC(=O)C(=O)N(C)C)CN1C(=O)c1ccccc1	0.367	-0.178	0.287	0.855	1.76	1.3	1.18	-0.439 (inactive)	2.33	0.33	0.781	0.658 (inactive)	2.12 (inactive)	2.7 (inactive)	2.43	-0.874 (inactive)	0.288	0.221	1.08	0.4
